Screening data: PubChem, National Center for Advancing Translational Sciences (NCATS)
aSyn yeast inh = alpha-synuclein toxicity inhibition in yeast. AID 652106. Potency, µM (series often up to 46.1 µM), inactives show at the highest dose growth rescue (activation), actives largely listed as activators. hit rate 0.14% among 370,000. Yeast expressing alpha-synuclein, growth rescue, BacTiter-Glo, 24 h; also: % of control where 0% means no effect; nearly all actives have a fitted effect of over 65% in size
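Screening used galactose-induced yeast with toxic alpha-synuclein levels, exposed to compound for 24 hr at 30 deg C. Cell growth, read with BacTiter-Glo luminescence, gave the measured signal.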
FUS yeast rescue = suppressors of FUS proteinopathy in yeast; hit rate 0.24% among 390,000; Potency, µM (doses to about 76.6 µM), most hits filed as activators; S. cerevisiae FUS-expressing, growth rescue, OD600, 24 h;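 also: plate controls were DMSO vehicle for no effect and reference control for full effect; nearly all actives have a fitted effect of over 55% in size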
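Yeast expressing FUS under galactose induction, OD 0.005 in 2% galactose medium; compounds in a dilution series, 24 h at 30C. Growth rescue by absorbance at 600 nm; CP55940 positive control, DMSO negative.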
Abeta rescue = compounds reversing amyloid beta toxicity in yeast; AID 1347071; hit rate 0.063% among 410,000; yeast expressing A-beta42, growth rescue, OD600, 48 h; response scale: 0% DMSO, 100% iron-clioquinol control; Potency, µM (doses to about 46.1 µM), actives largely listed as activators; also: nearly all actives have a fitted effect of over 55% in size
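Yeast growth medium received pinned compounds, then yeast cells expressing toxic A-beta were added; plates incubated at 30 C for 48 hr. Growth read as absorbance at 600 nm, normalized to DMSO and equimolar FeCl3 plus clioquinol controls.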
TDP43 rescue = TDP-43 toxicity inhibition in yeast | AID 652104 | hit rate 1.8% among 410,000 | TDP-43 expressing yeast growth rescue, BacTiter-Glo, 24 h | Potency, µM (top dose mostly 46.1 µM), for the others: top-dose growth rescue (activation), actives largely listed as activators; also: % of control where 0% means no effect; nearly all actives have a fitted effect of over 50% in size
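Growth rescue of TDP-43-toxic yeast measured as ATP luminescence (BacTiter-Glo). Cells grown to mid-log in raffinose, induced in galactose at OD600=0.02, exposed to compound 24 hr at 30 deg C.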
* marks the source's active call; other numbers are inactive results; i = inactive; ? = inconclusive; . = no result given; [ ] = another dose, or the depositor's remark. An excerpt weighted towards active compounds, which were near 2.1% of everything screened. Calls follow the shape of the dose curve; as a rule, active = well fitted curve in the direction sought with a large enough effect; inconclusive = small, poorly fitted or top-dose-only effect, or another doubt; inactive = no such curve, though single readings can be large; an effect the other way counts as inactive or inconclusive. Potency is read from the fitted curve at half-maximal effect.

SMILES	aSyn yeast inh	FUS yeast rescue	Abeta rescue	TDP43 rescue
O=Nc1c(O)n(Cc2ccc(Cl)c(Cl)c2)c2ccccc12	13µM*	i	i	-92%
COCCCC1CCN(C(=O)c2cc(COc3cc(C)ccc3C)on2)CC1	-6%	?	i	28µM*
CCCc1ccc(C(C)NC(=S)NC2CCCCC2)cc1 (stereo not drawn)	-15%	i	11µM*	11%
NC(=S)N/N=C/c1cccc(Br)c1	7%	i	i	20µM*
Cc1ccnc(Sc2ccc([N+](=O)[O-])cc2[N+](=O)[O-])n1	-13%	i	i	20µM*
COc1ccc(S(=O)(=O)N(C)Cc2cccs2)cc1Br	13%	i	i	16µM*
O=C(NCc1cccc(Cl)c1)c1ccc2nc(N3CCOCC3)sc2c1	4%	i	i	25µM*
CCC[C@H]1[C@@H](O)CC[C@@]23CCCN2C(=O)CCC[C@@H]13	.	i	.	.
COc1ccc(CNC(=O)CCC(=O)N2CC3CCCN3c3ccccc32)cc1 (stereo not drawn)	.	i	i	30%
O=C(N[C@@H]1C/C=C\C[C@H](CC(=O)N(CCO)Cc2ccccc2)C(=O)N[C@@H](Cc2ccccc2)COC1=O)OCC1c2ccccc2-c2ccccc21	7%	32µM*	i	9%
CCc1ccccc1OCC(=O)Nc1nc(-c2cccnc2)cs1	?	i	?	6.3µM*
O=[N+]([O-])c1ccc(Nc2nc(NCCN3CCOCC3)nc(Nc3ccc(I)cc3)n2)cc1	-68%	.	.	.
Cc1ccc(NS(=O)(=O)c2ccc3[nH]c4c(c3c2)CCCCCC4)cc1	.	i	i	14µM*
COC(=O)[C@]1(CC(C)C)N[C@H](c2ccc(-c3ccc(F)cc3)c(OC)c2)[C@@H]2C(=O)N(C)C(=O)[C@@H]21	-7%	28µM*	i	30%
O=C(N/N=C/c1cccc(O)c1)NC1CCCCC1	3%	i	i	-14%[9.22 µM]
COc1cccc(Cn2c(CNS(=O)(=O)c3ccc(F)c(Cl)c3)nc3cccnc32)c1	.	i	i	-12%
C/C=C(\NNC(C)=O)c1ccc(O)cc1	-4%	.	.	.
COc1cc2nc(C#N)nc(N)c2cc1OC	1%	.	.	.
CN(CC1COc2ccccc2O1)C(=O)CSc1ncnc2sccc12 (stereo not drawn)	10%[1.84 µM]	?	i	18µM*
O=C(CN1CCc2onc(-c3ccc(-n4cc(C5=CCCCC5)nn4)cc3)c2C1=O)N1CCOCC1	.	i	.	.
CCc1nnc2c(N3CCN(c4cccc(C(F)(F)F)c4)CC3)nc3ccccc3n12	.	i	i	-6%
Cc1cc(C)nc(SC2c3cccc4cccc(c34)C2NS(=O)(=O)c2ccccc2)n1 (stereo not drawn)	-2%	i	i	?
Cc1ccc(C(=O)Nc2onc3c2CCCC3)cc1	.	i	i	?
CCN(CC)c1ccc(NC(=O)Cn2cc3c(n2)CCCC3)c(C)c1	.	i	i	?
O=C(OCn1nnc2ccccc2c1=O)c1ccc(S(=O)(=O)N2CCOCC2)cc1	1%	i	i	5%
SMILES	aSyn yeast inh	FUS yeast rescue	Abeta rescue	TDP43 rescue
CCn1nc(-c2ccccc2C)nc2c(=O)n(C)c(=O)nc1-2	-76%	.	.	.
CC1=Nc2ccccc2/C1=C(/C)c1c(C)[nH]c2ccccc12	-18%	.	.	.
O=C(Nc1ccccn1)c1ccc(Br)s1	-7%	i	i	6.3µM*
O=C(c1ccc(S(=O)(=O)Cc2ccccc2F)c([N+](=O)[O-])c1)N1CCCCCC1	17%	i	i	6%
COc1cc(C(=O)NCCSc2c(C)[nH]c3ccccc23)cc(OC)c1OC	.	i	i	23%
COC(=O)CCS(=O)(=O)c1nc(-c2ccccc2)cc(C(F)(F)F)n1	-1%	i	i	?
O=S(=O)(c1ccc(F)cc1)c1snnc1-c1ccccc1	-6%	i	i	14µM*
COc1cccc(-c2csc(N3CCN(C(=O)Nc4ccc(F)cc4)CC3)n2)c1	-4%	13µM*	i	18µM*
COc1ccc(NC(=O)N(C)C[C@H]2Oc3ccc(NC(=O)Nc4ccc(C(F)(F)F)cc4)cc3C(=O)N([C@H](C)CO)C[C@@H]2C)cc1	-1%	35µM*	i	25%
COc1ccccc1CNC(=O)COCc1cc(-c2ccc3c(c2)OCO3)on1	.	?	i	22µM*
CC[C@@H](CCCCCC#N)CCC(=O)N(c1ccccc1)c1ccccc1	.	i	.	.
O=C(c1cc(-c2ccccc2)nc2ccccc12)N1CCc2ccccc2C1	-16%	.	i	25µM*
CCCS(=O)(=O)c1ncc(Cl)c(C(=O)Nc2sc3c(c2C(=O)NCC)CCCC3)n1	-1%	.	.	.
O=C(/C=C/c1ccccc1[N+](=O)[O-])OCC(=O)c1ccccc1	10%	i	i	20µM*
CCN(CC)c1ncnc2c1sc1nc(C)cc(C)c12	0%	i	i	22µM*
c1cnc2c(c1)ccc1cccnc12	-6%	i	i	35µM*
c1coc(CNc2ncnc3c2nc2n3CCCC2)c1	-4%	.	.	.
CCN(c1ccc(OC)cc1)S(=O)(=O)c1ccc2[nH]c3c(c2c1)CCCCC3	15%	i	i	14%
O=C(c1cccc(Cl)c1)N1CCC(c2nc3ccccc3o2)CC1	.	i	i	13µM*
O=C(OCc1nc2ccsc2c(=O)[nH]1)c1ccc(Cl)s1	1%	i	i	18µM*
CN(C(=O)CSc1ncnc2ccccc12)C1CCCCC1	4%	i	i	13µM*
COc1ccc2[nH]cc(C(C)c3c[nH]c4ccccc34)c2c1 (stereo not drawn)	.	i	.	.
COc1cccc(C(=O)NCCSc2c(C)[nH]c3ccccc23)c1OC	?	i	i	?
Clc1ccc(-c2nnc(-c3cccnc3)o2)cc1	-4%	i	i	13µM*
CCc1ccc2nc(N3CCN(C(=O)c4ccccc4)CC3)sc2c1	.	i	i	11µM*
SMILES	aSyn yeast inh	FUS yeast rescue	Abeta rescue	TDP43 rescue
O=C(N/N=C/c1ccncc1)NC12CC3CC(CC(C3)C1)C2	-8%	i	i	15%
CC(=O)Nc1cc(C(=O)NCc2ccco2)ccc1Sc1ccc(F)cc1	-1%	i	i	-6%
O=C(CSc1ccc2c(c1)OCCO2)Nc1ncccc1O	2%	i	i	11%
S=c1[nH]nc(-c2ccc(Cl)cc2)n1/N=C/C=C/c1ccco1	15%	?	5µM*	-21%[1.82 µM]
Cc1cccc(NC(=O)n2ccc3ccc(-c4ccc5cc[nH]c5c4)cc32)c1	.	i	.	.
CCOC(=O)c1sc2ncnc(NCc3ccco3)c2c1C	3%	i	?	20µM*
